VACV mCherry inh: vaccinia inhibition (mCherry reporter). AID 720579. 310,000 tested, 0.63% active. Potency, µM (titrated, usually from 36.5 µM), for the others: at the highest dose activity change, negative = inhibition, usual class: inhibitors. Vaccinia virus mCherry reporter infection, fluorescence; calls by dose curve; tested in A549 cells; note: potency is the fitted concentration of half-maximal effect; % is set by controls: 0 for no effect and ±100 for the full control effect; nearly all actives have a fitted effect of over 35% in size
Vaccinia Venus: vaccinia inhibition (Venus reporter) | 330,000 tested, 0.46% active | Potency, µM (titrated, usually from 36.5 µM), without a hit: at the highest dose activity change, negative = inhibition, hits mostly inhibitors | Vaccinia virus Venus reporter expression, fluorescence; calls by dose curve; tested in A549 cells; note: potency is the fitted concentration of half-maximal effect; % is set by controls: 0 for no effect and ±100 for the full control effect; nearly all actives have a fitted effect of over 30% in size
NS1 function inh: blocks influenza NS1 protein function | Potency, µM (doses to about 46.1 µM), for the others: at the highest dose activity, positive = more growth | 270,000 tested, 0.4% active | AID 2326; calls by dose curve; note: potency is the fitted concentration of half-maximal effect; actives are rising curves; nearly all actives have a fitted effect of over 50% in size
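Growth recovery, yeast-based: influenza A NS1 expressed in S. cerevisiae causes slow growth, and suppressors are detected by OD600. The parent strain without NS1 is used as positive control.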
HCV inh: HCV inhibition; Potency, µM (top dose mostly 41.8 µM), for the others: top-dose activity change, negative = inhibition, usual class: inhibitors; AID 651820; 340,000 tested, 3.4% active; Huh7.5.1 HCVcc-Cre infection, luciferase reporter, 44 h; note: potency is the fitted concentration of half-maximal effect; % is set by controls: 0 for no effect and ±100 for the full control effect
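1,000 cells/well; 4 h culture; + compound; + HCVcc-Cre (~0.5 moi); 44 h; luciferase substrate, RT 15 min; read 15 sec.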
Pf growth 96h: P. falciparum growth inhibition at 96 hour, primary screen for plastid delayed-death inhibitors; P. falciparum luciferase reporter growth, 96 h; Potency, µM (doses to about 28.7 µM), inactives show top-dose activity change, negative = inhibition, hits mostly inhibitors; 320,000 tested, 6.9% active; AID 504834; note: potency is the fitted concentration of half-maximal effect; % is set by controls: 0 for no effect and ±100 for the full control effect
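Plates of compound plus infected erythrocytes (2% hematocrit, 0.05% parasitemia final) incubate 96 hours, 37 C, 5% CO2. Detection reagent added; reduced luminescence from the parasites' luciferase reporter flags inhibition.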
Pf growth 48h: inhibits P. falciparum growth in the first generation, 48 h | AID 504832 | 310,000 tested, 5.9% active | P. falciparum luciferase growth in erythrocytes, 48 h | Potency, µM (doses to about 28.7 µM), for the others: at the top dose activity change, negative = inhibition, actives largely listed as inhibitors; note: potency is the fitted concentration of half-maximal effect; % is set by controls: 0 for no effect and ±100 for the full control effect
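Firefly luciferase activity from engineered P. falciparum reports growth; inhibitors lower the luminescent signal. Cultures contained 2% hematocrit erythrocytes at 0.1% final parasitemia.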
NS1 inh valid: influenza NS1 function inhibition validation; activity change, negative = inhibition, % at 32.9 µM; shares compounds with NS1 function inh; influenza NS1 function cell assay, 15-point titration; 1,400 tested, under 10 active; calls by dose curve; note: 0% is about no effect
Flu PR8 replic: influenza NS1 inhibitors: inhibition of influenza A/PR/8/34 replication; shares compounds with NS1 function inh; MDCK infected influenza A/PR/8/34, virus titer TCID50; hits give low values; virus titer (log TCID50), log10 TCID50 at 5 µM; 95 tested, 30% active; AID 504647; call rule not given here
Active calls of the source: *; i = inactive; ? = inconclusive; . = no result given; [ ] = dose if it differs, or a comment. The list is not random: actives were taken first. Their share in the collection is about 11%. Unless noted, calls come from the whole dose curve; as a rule, active = well fitted inhibition curve with a large enough effect; inconclusive = small, poorly fitted or top-dose-only effect, or another doubt; inactive = no such curve, though single readings can be large or run the other way.

SMILES	VACV mCherry inh	Vaccinia Venus	NS1 function inh	HCV inh	Pf growth 96h	Pf growth 48h	NS1 inh valid	others
COc1ccc(OC)c(S(=O)(=O)N(C)CC(=O)O)c1	.	-8.2%	1.78µM*	13.0%	.	2.1%	3.5
COc1ccc(CCNC(=O)c2cc(Sc3cccc(Cl)c3)nc3ccccc23)cc1OC	-29.9%	-24.8%	.	.	.	.	.
CC(=O)Nc1ccc(/C(C)=N/NC(=O)c2ccc(F)cc2)cc1	-14.3%	-10.8%	-12.2%	-3.8%	-15.6%	1.6%	.
C=CCSc1nc2c(cc1C#N)CCC2	i	-5.6%	-41.3%	?	?	-7.0%	.
Cc1ccc(C)c(CN2C(=O)C3(c4ccccc42)N(c2cccc(C(F)(F)F)c2)C(=O)CS3(=O)=O)c1 (stereo unspecified)	0.6%	3.3%	.	.	.	.	.
CCOC(=O)CCCCC(=O)c1[nH]c(=O)[nH]c1CSc1nnc2c3ccccc3n(C(C)C)c2n1	-6.7%	-4.9%	14.7%	12.8%	?	?	.
CCOC(=O)N1CCN(S(=O)(=O)c2ccc(C(=O)NNc3nc4c(C)cc(C)cc4s3)cc2)CC1	10µM*	?	3.98µM*	11.2µM*	?	?	?
COc1ccccc1-n1c(SCC(=O)NC(C)(C)C)nc(O)cc1=O	-13.5%	0.4%	8.91µM*	26.8%	35.4%	2.33µM*	35.7	Flu PR8 replic=7.66
Cn1c(O)c(C=NCc2ccco2)c(=O)n(C)c1=O	-6.9%	6.9%	8.91µM*	2.3%	0.6%	.	-13.5
Cc1nc2oc3c(=O)[nH]cnc3c2c2c1COC(C)(C)C2	.	.	6.4%	2.3%	?	?	.
Cc1nc2sccn2c1-c1csc(NCc2ccccc2)n1	?	?	?	11.2µM*	74.2%	13.1µM*	-28.6
Cc1[nH][nH]c(=O)c1C(c1c(C)[nH][nH]c1=O)c1cn(Cc2cccc3ccccc23)c2ccccc12	i	-14.3%	12.6µM*	-1.2%	?	?	-11.1
CCOc1ccc(-c2cccc(NS(=O)(=O)c3cc([N+](=O)[O-])ccc3C)c2)nn1	i	-12.0%	.	2.5%	47.1%	5.7%	.
CCC1(CC)NC(=O)N(CC(=O)OCn2nnc3ccccc3c2=O)C1=O	.	.	7.08µM*	23.8%	57.5%	.	2.9
Cc1ccc([N+](=O)[O-])cc1-c1ccc(/C=N/NC(=O)c2cc3c(ccc4ccccc43)o2)o1	.	-6.0%	-0.8%	?	41.1%	.	.
CCOC(=O)N1CCC(NC(=O)c2ccc3c(c2)sc2nc(-c4ccccc4)cn23)CC1	?	?	?	?	-19.7%	1.31µM*	-11.6	Flu PR8 replic=7.5*
Cc1ccc2cccc(NC(=S)NC(=O)c3ccnn3C)c2n1	-21.8%	-18.6%	15.8µM*	?	?	?	2.9
Cc1ccc(N(CC(=O)NN=C2CCN(C)CC2)S(=O)(=O)c2ccccc2)c(C)c1	-23.0%	-7.1%	4.47µM*	19.1%	44.2%	-7.2%	27.2
O=C(CCC(=O)N(CC(=O)NC1CCCCC1)Cc1cccs1)Nc1nccs1	.	.	6.31µM*	0.2%	15.6%	-4.3%	7.5
Cc1nn(C)c2c1c(C(F)(F)F)cc(=O)n2CC(=O)N1CCCCC1	9.7%	-2.3%	.	.	.	.	.
c1cc2c(cc1Nc1nc(-c3ccc4c(c3)OCO4)cs1)OCCO2	.	.	7.08µM*	-19.8%	-5.9%	-64.6%	-12.5
S=C1Nc2ccccc2Sc2ccc(Cl)cc21	-13.1%	-10.2%	9.8%	2.6%	?	?	.
CCCCCCN(C(=O)CCCCCN1C(=O)NC(c2ccc(-c3ccccc3)cc2)C(C(=O)OCc2ccccc2)=C1C)C(C(=O)NCCCC)c1ccc(OCC(=O)OC)c(C(=O)OC)c1 (stereo unspecified)	.	.	11.2µM*	.	2.62µM*	2.33µM*	-24.6
O=C(O)CC1=C(O)C(=O)N(c2ccccc2)C1c1ccc(Br)cc1 (stereo unspecified)	.	-8.3%	7.94µM*	10.0%	0.4%	?	26.2
O=C(COC(=O)c1cccc2ccccc12)Nc1ncc(C(F)(F)F)cc1Cl	.	.	4.47µM*	12.8%	10.1%	.	8.5
SMILES	VACV mCherry inh	Vaccinia Venus	NS1 function inh	HCV inh	Pf growth 96h	Pf growth 48h	NS1 inh valid	others
COc1ccccc1CCNC(=O)C(=O)NCC1OCCCN1S(=O)(=O)c1cc(C)ccc1C (stereo unspecified)	-8.8%	-18.4%	-26.8%	?	?	?	.
CC(=O)Nc1ccc(NC(=O)c2c(C)nn(-c3ccccc3)c2-n2cccc2)cc1	-6.6%	2.4%	.	.	.	.	.
CCOC(=O)C1(C)CCN1C(=O)c1ccc(-c2ccccc2)cc1 (stereo unspecified)	31.3%	-5.2%	.	.	.	.	.
COc1ccccc1/C=N/NC(=O)c1nnn(-c2nonc2N)c1-c1cccs1	.	.	2.24µM*	35.2%	105.0%	8.4%	18.8
Cc1ccc2c(c1)C(c1ccccc1)N(C(=O)C(C)C)CC(=O)N2 (stereo unspecified)	-29.0%	-19.2%	?	12.9%	?	-11.5%	29.0
COc1ccc(C2=NN(C(=O)CCC(=O)O)C(c3ccccc3)C2)cc1 (stereo unspecified)	.	.	5.2%	17.9%	?	6.3%	.
Cc1ccc(S(=O)(=O)N2CCCCC2)cc1C(=O)N(C)CC(=O)Nc1ccc(Cl)c(C(F)(F)F)c1	.	.	10µM*	?	?	?	-14.1
CCc1ccc(NC(=O)N2CCCCCC2)cc1	.	.	0.1%	6.2%	51.3%	106.3%	.
CC(C)CC(=O)Nc1nnn(C)n1	.	.	10µM*	13.0%	?	16.7%	14.8
COc1ccc(CN2C(=O)NC(=O)/C(=C/c3ccc(OC)c(OC)c3OC)C2=O)cc1	i	-4.1%	10µM*	1.3%	?	?	35.0
COc1cccc(N2CCN(C(=O)c3ccc4c(=O)n(CCc5ccccc5)c(=O)[nH]c4c3)CC2)c1	-26.2%	-13.6%	.	.	.	.	.
COc1ccc(CN2CCN(c3ccccc3)CC2)c(C)c1C	.	.	-60.4%	-5.7%	-14.2%	.	.
O=C(COC(=O)c1ccc[nH]c1=O)Nc1ccc(S(=O)(=O)N2CCCC2)cc1	.	.	11.2µM*	0.6%	0.0%	-1.4%	3.0	Flu PR8 replic=7.66
O=S(=O)(c1cccc(-c2nn3c(-c4ccncc4)nnc3s2)c1)N1CCOCC1	.	.	-4.3%	7.0%	?	2.7%	.
COC(=O)C1=CN(c2ccc(F)cc2)C(N)=C(C#N)C1c1ccccc1 (stereo unspecified)	?	-18.1%	.	.	.	.	.
